Hits are enriched below; roughly 19% of the tested compounds scored in any of these assays.
DT40 TDP1 CPT – growth inhibition of DT40 Tdp1-/-;hTDP1 cells with camptothecin (screen for TDP1 inhibitors). Potency, µM (highest dose often 46.2 µM), without a hit: top-dose activity change, negative = growth inhibition, usual class: inhibitors. 420,000 compounds, 12% hits. chicken DT40 Tdp1-/-;hTDP1 cells + 20 nM CPT, ATP luminescence, 48 h; further: potency means the concentration at half of the fitted maximal effect; on the % scale 0 is the no-effect control and ±100 the full control effect; nearly all actives have a fitted effect of over 55% in size
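Chicken DT40 Tdp1-/- cells complemented with human TDP1, 400 cells/well, exposed to compounds plus 20 nM camptothecin for at least 48 h at 37 C; viability read as ATP content by CellTiter-Glo luminescence.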
MCF10A rereplic – induces DNA re-replication in MCF 10a normal breast cells. AID 624296. MCF 10A DNA re-replication, Hoechst nuclear intensity, 48 h. 350,000 compounds, 2.9% hits. Potency, µM (titrated, usually from 46.1 µM), for the others: top-dose activity, positive = re-replication, actives largely listed as activators; further: potency means the concentration at half of the fitted maximal effect; % of control where 0% means no effect; nearly all actives have a fitted effect of over 50% in size
IL-1B inflam inh – blocks inflammasome-driven IL-1 beta release; THP-1 LPS/ATP IL-1B secretion, AlphaLISA, 16 h; stronger effect = lower value; activity change, % at 57.5 µM; 360,000 compounds, 4.7% hits; AID 743279; in the data active means activity change below about -50%; inconclusive means mostly about -30% to -49%; further: on the % scale 0 is the no-effect control and ±100 the full control effect
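Secreted IL-1B measured by AlphaLISA bead assay after 16 h compound exposure of THP-1 cells; compounds (final up to 57.5 uM) added 1 h before LPS (250 ng/mL) and ATP (1.25 mM) stimulation; lower signal means less secretion.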
TDP1 cell noCPT – qHTS for Inhibitors of human tyrosyl-DNA phosphodiesterase 1 (TDP1): qHTS in cells in absence of CPT. DT40 Tdp1-/- hTDP1 cells, no CPT, ATP luminescence, 48 h. Potency, µM (titrated, usually from 46.2 µM), for inactives: top-dose activity change, negative = growth inhibition, hits mostly inhibitors. 420,000 compounds, 15% hits. AID 686978, 2013; further: potency means the concentration at half of the fitted maximal effect; on the % scale 0 is the no-effect control and ±100 the full control effect; nearly all actives have a fitted effect of over 55% in size
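Growth of hTDP1-complemented DT40 Tdp1-knockout cells is measured by ATP luminescence after at least 48 hr compound exposure at 37 °C, with DMSO substituting for the 20 nM CPT used in the parallel screen.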
SW480 rerep – DNA re-replication induction in SW480 cells. SW480 DNA re-replication, Hoechst DNA content imaging, 48 h. Potency, µM (doses to about 46.1 µM), inactives show at the top dose re-replication activation, hits mostly activators. 340,000 compounds, 1.8% hits. AID 624297; further: potency means the concentration at half of the fitted maximal effect; % of control where 0% means no effect; nearly all actives have a fitted effect of over 55% in size
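Per well, 250 cells were exposed to pinned compound for 48 hr. Nuclear DNA was visualised with Hoechst (40 min, 37 C) and total object intensity recorded by fluorescence scanning.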
Chronic BCR inh – blocks chronic active B-cell receptor signaling; ABC-DLBCL IkBa-CBG/CBR reporter, luminescence ratio, 4 h; AID 493014; 340,000 compounds, 0.05% hits; Potency, µM (doses to about 46.1 µM), without a hit: at the highest dose activity change, negative = inhibition, most hits filed as inhibitors; active means well fitted inhibition curve with a large enough effect in the signal ratio, with a control signal flat, not every such curve was filed as active; inconclusive means small, poorly fitted or top-dose-only effect, or effect the other way, or a change in a side signal; the % refers to the signal ratio;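 further: potency means the concentration at half of the fitted maximal effect; plate controls were basal doxycycline-induced cells for no effect and cells given 10 µM MG132 for full effect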
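TMD8 ABC-DLBCL cells carrying doxycycline-inducible green luciferase fused to IkappaBalpha plus unfused red luciferase were exposed to compounds (up to 46 uM) for 4 hrs at 37C. Activity came from the overlap-corrected green/red luminescence ratio.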
The depositor's hits bear a star; ? = inconclusive; . = not tested or not shown. Unless noted, the call rests on the fitted dose curve; in most records, active means well fitted curve in the direction sought with a large enough effect; inconclusive means small, poorly fitted or top-dose-only effect, or another doubt; inactive means no such curve, though single readings can be large; an effect the other way counts as inactive or inconclusive.

SMILES	DT40 TDP1 CPT	MCF10A rereplic	IL-1B inflam inh	TDP1 cell noCPT	SW480 rerep	Chronic BCR inh
COc1ccc(OCC(O)CN(CC(O)COc2ccc(OC)cc2)c2cccc(O)c2)cc1 (centres undefined)	?	3%	-50*	-47%	-3%	?
COc1ccc(/C=N/NC(=S)NCCc2ccccc2)cc1	18µM*	17%	24	26µM*	-24%	?
COc1ccc(C(CNC(=O)c2cccc(NS(=O)(=O)c3ccccc3)c2)N(C)C)cc1 (centres undefined)	-26%	7%	5	-17%	-2%	-9%
Cc1sc2ccccc2[n+]1CCC[n+]1c(C)sc2ccccc21	2µM*	.	.	1.8µM*	.	.
CC(=O)OCC1O[C@@H](O[C@@H]2C[C@H]3C(C)(C)[C@H](OC(C)=O)CC[C@]3(C)[C@H]3CC[C@]45C[C@]4(CC[C@H]5[C@@H](C)C[C@@H](O)[C@H](O)C(C)(C)O)[C@@]32C)[C@H](O)[C@@H](O)[C@@H]1O (some centres undefined)	.	7.3µM*	.	.	21µM*	?
O=S(=O)(/N=C(\Sc1ccccc1)c1ccccc1)c1ccc(Cl)cc1	13µM*	-5%	-53*	11µM*	9%	8%
CC(=O)NCCC(=O)N1CCCC(C(=O)c2ccc3c4c(cccc24)CC3)C1 (centres undefined)	?	10%	9	?	-8%	-2%
CC(C)NC(=O)c1cc(C2CCCCN2S(=O)(=O)c2ccc(C#N)cc2)on1 (centres undefined)	-5%	.	-20	-24%	.	.
CC(C)NC(=O)N(C)C[C@H]1Oc2cc(C#Cc3ccc(F)cc3)ccc2S(=O)(=O)N([C@H](C)CO)C[C@H]1C	23µM*	.	-11	?	.	.
COc1ccc(NS(=O)(=O)c2cc(Br)cc3c2N(C(=O)C2CC2)CC3)cc1OC	2.3µM*	.	.	2.1µM*	.	?
CC(=O)N/C(=N\c1nc(C)cc(C)n1)Nc1ccc(Cl)cc1Cl	22%	0%	10	-13%	-6%	1%
COc1ccc(/C=N/N(C)C2=NCCN2)c(OC)c1OC	0%	9%	16	-1%	-6%	?
COc1ccc(C2/C=C\CN(C(=O)c3ccc(C)cc3)[C@H](Cc3ccccc3)C(=O)N2Cc2ccc(F)cc2)cc1 (some centres undefined)	4.6µM*	?	27	5.8µM*	1%	7%
Cc1ccc(S(=O)(=O)N2CCN(C(=O)c3c(-c4ccccc4)noc3C)CC2)cc1C	?	1%	33	-69%	-18%	-5%
CC1(C)SC(=S)N(/N=C/c2ccccc2O)C1N(O)C(=O)Nc1ccccc1 (centres undefined)	12µM*	?	?	16µM*	?	?
COc1cccc(N2CCN(c3nc4ccc(C(=O)c5ccccc5)cc4n4c(C)nnc34)CC2)c1	?	.	.	16µM*	.	.
COc1ccc(S(=O)(=O)Nc2c(C)cc(C)cc2C)c2cccnc12	-20%	0%	0	-17%	-14%	-24%
Cn1c(-c2cccc([N+](=O)[O-])c2)cnc1NCc1cccc(F)c1	?	9%	-14	21µM*	-3%	1%
Cc1cccc(N2CCN(C(=O)CCCOc3ccccc3)CC2)c1C	?	9%	9	?	0%	?
CC(=O)Nc1ccc(S(=O)(=O)NCC(=O)OCC(=O)N2CCN(c3ccccc3)CC2)cc1	-13%	?	7	-9%	-1%	2%
O=C(CCc1nc2ccccc2c(=O)[nH]1)OCC(=O)N1CCc2ccccc21	17%	-3%	25	0%	0%	-1%
CN(C)c1cc(-c2cccc(C(F)(F)F)c2)oc(=O)c1Cl	-26%	?	-12	?	0%	.
O=C(COC(=O)c1cncc(Br)c1)Nc1ccc(F)c(F)c1F	-21%	1%	17	-20%	-1%	0%

Screens as filed in PubChem BioAssay.
